About 2,000 (36%) of roughly 5,500 compounds were called active. Not shown: some 18% with an inconclusive outcome. No stated cut-off is given here; in the data, active means normalized growth mostly below about 0.91 (no sharp cut-off); inconclusive means no clear call, values can overlap the other calls; inactive means mostly above about 0.92. This is one part of the list.
Test: chemical genetic growth profiling, strain panel (AID 1159580);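 further: tested at 20 µM; growth read once vehicle control cultures reached saturation at 30 °C; 1 = growth at the plate median or of vehicle wells; lower values mean less growth of the strain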
Conditions: growth OD

Measured: normalized growth

CC[C@H](CCC(C)[C@H]1CCC2C3CCC4C[C@@H](O)CC[C@]4(C)C3CC[C@@]21C)C(C)C (stereo partly drawn)
inactive: S. cerevisiae deletion strains, locus YKL009W, strain mrt4, active compounds read low 1.02 | S. cerevisiae deletion strains, locus YKL068W, active compounds read low 1.01 | S. cerevisiae deletion strains, locus YKL085W, strain MDH1 (second series), active compounds read low 1.01 | S. cerevisiae deletion strains, locus YKL085W, strain MDH1, active compounds read low 1.01 | S. cerevisiae deletion strains, locus YKL160W, strain elf1, active compounds read low 1.02 | S. cerevisiae deletion strains, locus YKR001C, strain vps1, active compounds read low 1.04 | S. cerevisiae deletion strains, locus YKR026C, strain gcn3, active compounds read low 0.988 | S. cerevisiae deletion strains, locus YKR091W, strain srl3, active compounds read low 0.992 | S. cerevisiae deletion strains, locus YLL001W, strain dnm1, active compounds read low 1.01 | S. cerevisiae deletion strains, locus YLL026W, active compounds read low 0.991 | S. cerevisiae deletion strains, locus YLL041C, strain sdh2, active compounds read low 0.969 | S. cerevisiae deletion strains, locus YLR027C, strain aat2, active compounds read low 0.987 | S. cerevisiae deletion strains, locus YLR039C, strain RIC1, active compounds read low 0.995 | S. cerevisiae deletion strains, locus YLR058C, strain SHM2, active compounds read low 1.01 | S. cerevisiae deletion strains, locus YLR102C, strain apc9, active compounds read low 1.01 | S. cerevisiae deletion strains, locus YLR113W, strain HOG1, active compounds read low 0.991 | S. cerevisiae deletion strains, locus YLR221C, strain rsa3, active compounds read low 1.03 | S. cerevisiae deletion strains, locus YLR258W, strain gsy2, active compounds read low 0.988 | S. cerevisiae deletion strains, locus YLR262C, strain YPT6 (second series), active compounds read low 0.97 | S. cerevisiae deletion strains, locus YLR262C, strain YPT6, active compounds read low 1.02 | S. cerevisiae deletion strains, locus YLR268W, strain sec22, active compounds read low 1.02 | S. cerevisiae deletion strains, locus YLR320W, strain mms22, active compounds read low 1.02 | S. cerevisiae deletion strains, locus YLR330W, strain CHS5, active compounds read low 1.01 | S. cerevisiae deletion strains, locus YLR342W, strain FKS1 (second series), active compounds read low 1.01 | S. cerevisiae deletion strains, locus YLR342W, strain FKS1, active compounds read low 0.978 | S. cerevisiae deletion strains, locus YLR357W, strain rsc2, active compounds read low 0.98 | S. cerevisiae deletion strains, locus YLR370C, strain arc18, active compounds read low 0.98 | S. cerevisiae deletion strains, locus YLR371W, strain rom2, active compounds read low 1.01 | S. cerevisiae deletion strains, locus YLR384C, strain iki3, active compounds read low 0.986 | S. cerevisiae deletion strains, locus YLR418C, strain cdc73, active compounds read low 1 | S. cerevisiae deletion strains, locus YML016C, strain PPZ1, active compounds read low 1.01 | S. cerevisiae deletion strains, locus YML032C, strain rad52, active compounds read low 1.01 | S. cerevisiae deletion strains, locus YML120C, strain ndi1, active compounds read low 0.989 | S. cerevisiae deletion strains, locus YML124C, strain tub3, active compounds read low 1.01 | S. cerevisiae deletion strains, locus YMR058W, strain fet3, active compounds read low 0.967 | S. cerevisiae deletion strains, locus YMR078C, strain ctf18, active compounds read low 1.01 | S. cerevisiae deletion strains, locus YMR125W, strain sto1, active compounds read low 0.969 | S. cerevisiae deletion strains, locus YMR129W, active compounds read low 0.982 | S. cerevisiae deletion strains, locus YMR205C, strain PFK2, active compounds read low 1.01 | S. cerevisiae deletion strains, locus YMR223W, strain ubp8, active compounds read low 0.988 | S. cerevisiae deletion strains, locus YMR231W, strain pep5, active compounds read low 0.975 | S. cerevisiae deletion strains, locus YMR263W, strain SAP30, active compounds read low 1.01 | S. cerevisiae deletion strains, locus YMR307W, strain GAS1, active compounds read low 0.973 | S. cerevisiae deletion strains, locus YNL067W, strain RPL9B, active compounds read low 1 | S. cerevisiae deletion strains, locus YNL071W, strain lat1, active compounds read low 0.974 | S. cerevisiae deletion strains, locus YNL153C, strain GIM3, active compounds read low 1 | S. cerevisiae deletion strains, locus YNL183C, strain NPR1, active compounds read low 0.974 | S. cerevisiae deletion strains, locus YNL209W, strain ssb2, active compounds read low 1 | S. cerevisiae deletion strains, locus YNL233W, strain BNI4, active compounds read low 1 | S. cerevisiae deletion strains, locus YNL248C, strain rpa49, active compounds read low 0.975 | S. cerevisiae deletion strains, locus YNL250W, strain rad50, active compounds read low 1 | S. cerevisiae deletion strains, locus YNL271C, strain bni1, active compounds read low 1.01 | S. cerevisiae deletion strains, locus YNL298W, strain CLA4, active compounds read low 1.02 | S. cerevisiae deletion strains, locus YNL307C, strain MCK1, active compounds read low 1.01 | S. cerevisiae deletion strains, locus YNL322C, strain KRE1 (second series), active compounds read low 0.982 | S. cerevisiae deletion strains, locus YNL322C, strain KRE1, active compounds read low 1 | S. cerevisiae deletion strains, locus YNR049C, strain mso1, active compounds read low 0.984 | S. cerevisiae deletion strains, locus YNR052C, strain pop2, active compounds read low 1.02 | S. cerevisiae deletion strains, locus YOL012C, strain htz1 0.67 | S. cerevisiae deletion strains, locus YOL147C, strain pex11, active compounds read low 1 | S. cerevisiae deletion strains, locus YOR001W, strain rrp6, active compounds read low 0.949 | S. cerevisiae deletion strains, locus YOR061W, strain CKA2, active compounds read low 1.02 | S. cerevisiae deletion strains, locus YOR069W, strain VPS5, active compounds read low 1.01 | S. cerevisiae deletion strains, locus YOR070C, strain gyp1, active compounds read low 1.02 | S. cerevisiae deletion strains, locus YOR080W, strain dia2, active compounds read low 0.988 | S. cerevisiae deletion strains, locus YOR083W, strain WHI5, active compounds read low 1.03 | S. cerevisiae deletion strains, locus YOR106W, strain vam3, active compounds read low 0.998 | S. cerevisiae deletion strains, locus YOR136W, strain idh2, active compounds read low 1.01 | S. cerevisiae deletion strains, locus YOR144C, strain elg1, active compounds read low 1.01 | S. cerevisiae deletion strains, locus YOR184W, strain ser1, active compounds read low 1.02 | S. cerevisiae deletion strains, locus YOR231W, strain MKK1, active compounds read low 1.01 | S. cerevisiae deletion strains, locus YOR265W, strain rbl2, active compounds read low 1.02 | S. cerevisiae deletion strains, locus YOR270C, strain vph1, active compounds read low 0.979 | S. cerevisiae deletion strains, locus YOR290C, strain snf2, active compounds read low 0.995 | S. cerevisiae deletion strains, locus YOR316C, strain cot1, active compounds read low 1.01 | S. cerevisiae deletion strains, locus YPL051W, strain arl3, active compounds read low 0.995 | S. cerevisiae deletion strains, locus YPL055C, strain LGE1, active compounds read low 1 | S. cerevisiae deletion strains, locus YPL078C, strain atp4, active compounds read low 0.989 | S. cerevisiae deletion strains, locus YPL106C, strain sse1, active compounds read low 0.994 | S. cerevisiae deletion strains, locus YPL240C, strain hsp82, active compounds read low 0.987 | S. cerevisiae deletion strains, locus YPL241C, strain CIN2, active compounds read low 1 | S. cerevisiae deletion strains, locus YPL256C, strain CLN2, active compounds read low 1.02 | S. cerevisiae deletion strains, locus YPR119W, strain clb2, active compounds read low 1.01 | S. cerevisiae deletion strains, locus YPR141C, strain kar3, active compounds read low 1.01 | S. cerevisiae deletion strains, locus YPR163C, strain tif3, active compounds read low 1.01 | S. cerevisiae deletion strains, locus YPR167C, strain met16, active compounds read low 1 | S. cerevisiae deletion strains, strain wtn01, active compounds read low 1.02 | S. cerevisiae strains, strain wild type, active compounds read low 1.01

Reference: PubChem BioAssay AID1159580 (chemical genetic matrix, 2015)
